AmpC inh no detg = qHTS Inhibitors of AmpC Beta-Lactamase (assay without detergent); P00811; AmpC nitrocefin hydrolysis, absorbance 480 nm, 0.0001% Triton; Potency, µM (doses to about 57.1 µM), for inactives: at the top dose activity change, negative = inhibition, actives largely listed as inhibitors; actives 0.52% (n = 330,000); AID 485341, 2010;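 also: plate controls were no compound for no effect and no enzyme for full effect; nearly all actives have a fitted effect of over 20% in size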
Target sequence (P00811 whole entry, looked up): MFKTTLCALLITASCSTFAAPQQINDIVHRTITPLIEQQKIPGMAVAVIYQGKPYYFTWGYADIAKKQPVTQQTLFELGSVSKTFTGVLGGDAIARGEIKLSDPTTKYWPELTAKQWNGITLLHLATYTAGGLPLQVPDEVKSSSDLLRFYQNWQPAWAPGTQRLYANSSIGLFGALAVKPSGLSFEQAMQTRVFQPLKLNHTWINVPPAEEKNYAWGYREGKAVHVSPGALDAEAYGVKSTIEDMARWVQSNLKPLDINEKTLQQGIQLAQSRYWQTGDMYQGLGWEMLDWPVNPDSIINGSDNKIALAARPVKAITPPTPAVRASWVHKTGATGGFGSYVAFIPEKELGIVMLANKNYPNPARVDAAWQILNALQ
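AmpC (5.3 nM in the dispensed reagent) in 20 mM phosphate pH 7.0 with 0.01% (detergent screen) or 0.0001% Triton X-100 was preincubated with compounds for 15 min at room temperature. Nitrocefin was then added from an 800 uM solution, and hydrolysis was followed at 480 nm.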
AmpC detergent = qHTS Inhibitors of AmpC Beta-Lactamase (assay with detergent) | AID 485294, 2010 | AmpC hydrolysis of nitrocefin, absorbance 480 nm, 0.01% Triton | Potency, µM (titrated, usually from 114 µM), without a hit: at the top dose activity change, negative = inhibition, usual class: inhibitors | P00811 | actives 0.041% (n = 370,000);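 also: 0% = no-compound wells and -100% = no-enzyme wells; nearly all actives have a fitted effect of over 25% in size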
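20 mM phosphate pH 7.0 + 0.01% (detergent screen) or 0.0001% Triton X-100; 5.3 nM AmpC reagent; cpd preinc 15 min RT; nitrocefin (800 uM stock) to start; A480 q20 s × 4 min; Activity was normalised to no-enzyme and no-compound control wells.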
Sm TGR inh = qHTS Assay for the Inhibitors of Schistosoma Mansoni Peroxiredoxins; purified TGR, DTNB reduction, TNB absorbance 405 nm; Potency, µM (titrated, usually from 114 µM), for inactives: top-dose activity change, negative = inhibition, most hits filed as inhibitors; actives 3% (n = 360,000); also: nearly all actives have a fitted effect of over 60% in size
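TGR 20 nM + NADPH 100 uM (dispensed conc.), cpd preinc 15 min RT; start with NADPH (500 uM addition) then DTNB (15 mM addition). Kinetic TNB absorbance, 405 nm filter. Four-parameter Hill fit across titration.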
* marks the source's active call; other numbers are inactive results; u = inconclusive; x = no result shown; [ ] = dose if it differs, or a comment. The list is not random: actives were taken first. Their share in the collection is about 3.3%. Calls follow the shape of the dose curve; as a rule, active = well fitted curve in the direction sought with a large enough effect; inconclusive = small, poorly fitted or top-dose-only effect, or another doubt; inactive = no such curve, though single readings can be large; an effect the other way counts as inactive or inconclusive. Unless noted, % is scaled to controls: 0 for no effect and ±100 for the full control effect; potency is read from the fitted curve at half-maximal effect.

SMILES	AmpC inh no detg	AmpC detergent	Sm TGR inh
CCOC(=O)c1ccc(OC(=O)c2cn(-c3ccc(C)cc3)c(=O)c3ccccc23)cc1	x	4.2%	-10.1%
CCC(/C=C1\Sc2ccc(OC)cc2N1CCO)=C\c1sc2ccc(OC)cc2[n+]1CCO	196.6%	-13.9%	11.2µM*
COc1ccc(OC)c(C2CC(=O)N3CN(c4ccccc4)CSC3=C2C#N)c1 (stereo not drawn)	-38.1%	u	10µM*
COc1ccccc1C(=O)Nc1nnc(SCc2cc(=O)n3ccc(C)cc3n2)s1	x	16.2%	-0.4%
COc1ccc(-n2nc(-c3ccc(C)cc3)c3cnc4cc(F)c(F)cc4c32)cc1	x	0.8%	9.5%
C#CCNc1ccncc1S(=O)(=O)NC(=O)NC(C)C	-16.1%	-4.8%	22.4µM*
CCC(=O)NC1=C(Cl)C(=O)C(NC(=O)CC)=C(Cl)C1=O	-25.2%	u	0.224µM*
Oc1c(CN2CCCCC2)cc(COCc2ccccc2)c2cccnc12	2.2%	u	35.5µM*
O[C@H]1c2ccccc2[C@H](Cc2cncs2)[C@@H]1Br	-3.2%	-0.9%	-6.2%
COc1ccc(Cl)cc1NC(=O)c1ncn(-c2ccccc2)n1	x	12.3%	1.9%
CCNc1oc(COc2ccccc2F)nc1C#N	-10.7%	u	56.2µM*
Oc1c(Cl)cc(Cl)c2c1NCCC2	-34.1%	-11.6%	1µM*
CCN(CC)S(=O)(=O)c1ccc(O)c(NC(=O)c2ccc(N3CCOCC3)c([N+](=O)[O-])c2)c1	20µM*	0.8%	1.4%
CCOC(=O)C1=C(c2ccccc2)OC(N)=C(C#N)C1c1cccnc1 (stereo not drawn)	-18.8%	-3.8%	-32.3%
CC1=C(C(=O)OCc2ccccc2)C(c2ccsc2)C(C#N)=C(N)O1 (stereo not drawn)	-26.7%	-6.0%	-22.4%
O=C(/C=C/Nc1ccccc1)c1ccccc1	-12.8%	4.5%	97.8%
c1ccc(Nc2ccc(Nc3ccccc3)cc2)cc1	-19.9%	-0.4%	u
C1=CC(Cc2cncs2)c2ccccc21 (stereo not drawn)	-10.1%	-0.7%	50.1µM*
COc1ccccc1N1C(=O)NC(=O)/C(=C/c2ccc3c(c2)Cc2ccccc2-3)C1=O	-18.2%	u	31.6µM*
CCOC(=O)C1=C(c2ccccc2)OC(N)=C(C#N)C1c1ccc(Cl)s1 (stereo not drawn)	-23.3%	7.1%	u
Clc1ccc(CNc2cc(-c3ccccc3)nc3nncn23)cc1	x	-4.0%	-7.1%
Cc1cc(C)cc(NC(=O)Cn2cc(C(=O)c3ccncc3)c(=O)c3cc(C)c(C)cc32)c1	x	15.5%	0.0%
NC(=O)c1ccccc1N/C=C/C(=O)c1ccc(Cl)cc1	-26.4%	3.1%	0.0%
C#CCNC(=O)C1=C[C@@H](c2cn(C(C)=O)c3ccccc23)C[C@@H](OCCCCO)O1	111.5%	5.2%	39.8µM*
COc1ccc(-c2csc(Nc3ccc(S(N)(=O)=O)cc3)n2)cc1OC	15.8µM*	-4.6%	-3.5%
SMILES	AmpC inh no detg	AmpC detergent	Sm TGR inh
N#C/C(=C\c1ccc(-c2ccc(Br)cc2)o1)C(=O)NCCc1c[nH]c2ccccc12	8.91µM*	-13.9%	0.4%
C#CCNC(=O)C1=C[C@H](c2csc3ccccc23)C[C@H](OCc2ccc(CO)cc2)O1	62.5%	0.4%	0.0%
N#Cc1nc(COc2ccc(F)cc2)oc1NCCCn1ccnc1	-19.4%	1.7%	-13.2%
CCc1nc2sc3c(c2c(=O)n1NC(=O)CCl)CCCC3	-12.8%	0.7%	44.7µM*
Cn1c2c(c(=O)n(C)c1=O)C(c1ccccc1F)C(C#N)=C(N)O2 (stereo not drawn)	31.4%	5.0%	-21.4%
O=C1NCCCc2c1oc1ccc(O)cc21	8.1%	-12.9%	9.0%
O=C1NC(=O)N(c2ccccc2)C(=O)/C1=C/c1ccc2c(c1)Cc1ccccc1-2	-21.5%	-1.7%	u
CCC(/C=C1\Sc2ccc(OC)cc2N1CC)=C\c1sc2ccc(OC)cc2[n+]1CCCS(=O)(=O)[O-]	105.6%	2.7%	-3.5%
COc1cc(NC(=O)Cn2ccc3ccccc3c2=O)cc(OC)c1OC	x	-2.7%	5.8%
